Results filed as inconclusive are left out. Entries that show only a call come without a potency. The source holds several records for some structures; these can differ, active in one and inactive in another. Calls of active or inactive are those of the source. Calls come from the whole dose curve; as a rule, active = well fitted cell-killing curve with a large enough effect in the repeat runs; inconclusive = weak or mixed curves, or effect the other way; inactive = flat fitted curve, though single readings scatter. Residues, ends and D or L forms follow the SMILES beside them.
Test: qHTS RealTime-Glo MT Cell Viability Assay in HepG2 cells - 40 hour (AID 1224870); note: nearly all actives have a fitted effect of over 50% in size
Settings: RealTime-Glo luminescence; series mostly up to 76.8 µM
Excerpt: National Center for Advancing Translational Sciences [NCATS]
NIH Chemical Genomics Center [NCGC]
U.S. Environmental Protection Agency [EPA]
National Institutes of Environmental Health Sciences [NIEHS]
National Toxicology Program [NTP]
U.S. Food and Drug Administration [FDA]
Measure of cell viability is critical in the cell-base assay. Analysis of cell viability is necessary for the characterization of cell responses to cytotoxic drugs and environmental stress. A RealTime-Glo MT Cell Viability Assay to monitor cell viability in real time of continues cell culture during 40 hours of compound treatment was used to screen Tox21 10K library compounds in HepG2 cells. The RealTime-Glo MT Cell Viability Assay is a nonlytic, homogeneous, bioluminescent method to measure cell viability in real time using a simple, plate-based method. The assay involves adding NanoLuc luciferase and a cell-permeant prosubstrate to cells in culture. Viable cells reduce the proprietary prosubstrate to generate a substrate for NanoLuc luciferase. This substrate diffuses from cells into the surrounding culture medium, where it is rapidly used by the NanoLuc Enzyme to produce a luminescent signal. The signal correlates with the number of viable cells, making the assay well suited for cytotoxicity studies.
Tox21 Assay Protocol Summary:
The mixture of HepG2 cell suspension and reagents were dispensed at 600cells/6 ul/well in 1536-well tissue culture treated black solid bottom plates using a Multidrop dispenser. After the assay plates were incubated at a 37 C/5% CO2 incubator for 5 hours, 23 nL of compounds dissolved in DMSO, positive and negative controls was transferred to the assay plate by a pintool work station. The plates were incubated at 37 C for 40 hours. The luminescence intensity were measured at 0h, 8h, 16h, 24h, 32h and 40h time points using ViewLux plate reader during compound treatment.
Potency is the fitted concentration of half-maximal effect.

| SMILES | Potency |
| --- | --- |
| O=NO | inactive |
| CC(O)CO (stereo not given) | inactive |
| COC(=O)[C@H](Cc1ccccc1)NC(=O)[C@@H](N)CC(=O)O (H-Asp-Phe-OMe) | inactive |
| CC(O)C(=O)O (stereo not given) | inactive |
| Cc1cc(=O)[nH]c(=S)[nH]1 | inactive |
| O=C1NC(=O)c2ccccc21 | inactive |
| CC(C)[C@@H]1CC[C@@H](C)C[C@H]1O | inactive |
| CC(=O)NS(=O)(=O)c1ccc(N)cc1 | inactive |
| O=C(O)c1[nH]n(-c2ccc(S(=O)(=O)O)cc2)c(=O)c1N=Nc1ccc(S(=O)(=O)O)cc1 | inactive |
| O=c1cc[nH]c(=S)[nH]1 | inactive |
| Nc1ccc(C(=O)O)cc1 | inactive |
| CCC1(c2ccccc2)C(=O)NCNC1=O | inactive |
| Nc1ccc(O)c(C(=O)O)c1 | inactive |
| NC(N)=O | inactive |
| O=S(=O)(O)NC1CCCCC1 | inactive |
| NNC(=O)c1ccncc1 | inactive |
| O=C1CN(/N=C/c2ccc([N+](=O)[O-])o2)C(=O)N1 | inactive |
| O=C(c1ccccc1)c1ccccc1 | inactive |
| NC(N)=NC(=O)c1nc(Cl)c(N)nc1N | inactive |
| CCCNC(=O)NS(=O)(=O)c1ccc(Cl)cc1 | inactive |

| SMILES | Potency |
| --- | --- |
| Nc1ccn([C@H]2CC[C@@H](CO)O2)c(=O)n1 | inactive |
| O=C(O)CCCCCCCC(=O)O | inactive |
| O=c1ccc2ccccc2o1 | inactive |
| CCCC(CCC)C(=O)O | inactive |
| OCCc1ccccc1 | inactive |
| Cc1ccccc1C(OCCN(C)C)c1ccccc1 (stereo not given) | inactive |
| CC1(C)[C@@H]2CC[C@@]1(C)C(=O)C2 | inactive |
| O=C(O)/C=C\C(=O)O | inactive |
| c1ccc2[nH]ccc2c1 | 3.41 µM (active) and inactive |
| CC(C)(Oc1ccc(C2CC2(Cl)Cl)cc1)C(=O)O (stereo not given) | inactive |
| NS(=O)(=O)c1cc(C(=O)O)c(NCc2ccco2)cc1Cl | inactive |
| O=C(O)CCCCC(=O)O | inactive |
| NC(=O)c1cnccn1 | inactive |
| CC(=O)OCC(COC(C)=O)OC(C)=O | inactive |
| O=C(O)c1cc(N=Nc2ccc(S(=O)(=O)Nc3ccccn3)cc2)ccc1O | inactive |
| CCCC(O)C(CC)CO (stereo not given) | inactive |
| C/C=C/c1ccc(OC)cc1 | inactive |
| CCCCC1C(=O)N(c2ccccc2)N(c2ccccc2)C1=O | inactive |
| O=C(O)CCC(=O)O | inactive |
| O=C(O)c1cccc([N+](=O)[O-])c1 | inactive |

— PubChem BioAssay (Tox21)
